# Calls of active or inactive are those of the source. How the source made its calls: active means hit-call score of the fitted dose curve at least 0.9, where 1 is the maximum; inactive means score below 0.9.
# Read-out: TIMP metallopeptidase inhibitor 1 (TIMP1), TIMP1 (gene 7076)
# Assay: BSK_hDFCGF_TIMP1: BioMAP Diversity Plus: hDFCGF Assay for TIMP metallopeptidase inhibitor 1 (TIMP1) Biomarker Activity (AID 2283062)
# Conditions: primary human foreskin fibroblasts; actives raise or lower the signal
# Outline: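 Bidirectional curve fitting against DMSO baseline yielded this endpoint, based on ELISA detection of TIMP-1 in primary human foreskin fibroblasts exposed to compound for 24 h.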
row,SMILES,outcome
1,O=C(O)CC(O)(CC(=O)O)C(=O)O,inactive
2,COc1ccc(OC(F)(F)F)cc1CN[C@H]1CCCN[C@H]1c1ccccc1,inactive
3,CS(=O)(=O)c1ccc([C@@H](C[C@H]2CCC(=O)C2)C(=O)Nc2cnccn2)cc1Cl,inactive
4,O=C1c2c(O)cccc2Cc2cccc(O)c21,inactive
5,CCCCC(CC)COC(=O)CCCCCCCC(=O)OCC(CC)CCCC (configuration not stated),inactive
6,C#CC(O)C(CC)CCCC (configuration not stated),inactive
7,NCCOCCOCCN,inactive
8,COC(=O)[C@H]1[C@H]2C[C@@H]3c4[nH]c5cc(OC)ccc5c4CCN3C[C@H]2C[C@@H](OC(=O)c2cc(OC)c(OC)c(OC)c2)[C@@H]1OC,inactive
9,COC(=O)CCC(=O)OC,inactive
10,CC(=O)O,inactive
11,CC(=O)CC(c1ccccc1)c1c(O)c2ccccc2oc1=O (configuration not stated),inactive
12,CC(=O)O[C@]1(C(C)=O)CC[C@H]2[C@@H]3C=C(Cl)C4=CC(=O)[C@@H]5C[C@@H]5[C@]4(C)[C@H]3CC[C@@]21C,inactive
13,c1ccc2occc2c1,inactive
14,NC1CCCCC1,inactive
15,NC(=Nc1ccccc1)Nc1ccccc1,inactive
16,CCCCC(CC)COP(=O)(OCC(CC)CCCC)OCC(CC)CCCC (configuration not stated),inactive
17,O=C(N[C@@H](c1ccccc1)[C@@H]1CCCCN1)c1cccc(C(F)(F)F)c1Cl,inactive
18,Oc1ccccc1O,inactive
19,CC(=O)[C@@]1(O)CC[C@H]2[C@@H]3CCC4=CC(=O)CC[C@]4(C)[C@H]3CC[C@@]21C,inactive
20,CCCCOC(=O)CCCCC(=O)OCCCC,inactive
21,CCc1nc(N)nc(N)c1-c1ccc(Cl)cc1,inactive
22,CO[C@@H]1COCC[C@@H]1N[C@@H]1CC[C@@](C(=O)N2CCc3ncc(C(F)(F)F)cc3C2)(C(C)C)C1,inactive
23,O=C1OC(c2ccc(O)cc2)(c2ccc(O)cc2)c2ccccc21,inactive
24,Nc1nc(=S)c2[nH]cnc2[nH]1,inactive
25,CC(C)OC(=O)C(C)(C)Oc1ccc(C(=O)c2ccc(Cl)cc2)cc1,inactive
26,CCCCC(CC)CO (configuration not stated),inactive
27,CCCCCCC(C=O)=Cc1ccccc1,inactive
28,CCOCCOCCO,inactive

# Read-out: Monokine induced gamma interferon (MIG), CXCL9 (gene 4283)
# Assay: BSK_hDFCGF_MIG: BioMAP Diversity Plus: hDFCGF Assay for Monokine induced gamma interferon (MIG) Biomarker Activity (AID 2283063)
# Conditions: primary human foreskin fibroblasts; actives raise or lower the signal
# Outline: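 Endpoint derived by bidirectional fitting relative to DMSO; MIG quantified via ELISA in primary human foreskin fibroblasts harvested 24 h after dosing.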
SMILES,outcome,AC50
O=C(O)CC(O)(CC(=O)O)C(=O)O,inactive,–
COc1ccc(OC(F)(F)F)cc1CN[C@H]1CCCN[C@H]1c1ccccc1,inactive,–
CS(=O)(=O)c1ccc([C@@H](C[C@H]2CCC(=O)C2)C(=O)Nc2cnccn2)cc1Cl,inactive,–
O=C1c2c(O)cccc2Cc2cccc(O)c21,–,15.7 µM (active)
Cc1c(C)c2c(c(C)c1O)CCC(C)(COc1ccc(CC3SC(=O)NC3=O)cc1)O2 (configuration not stated),–,20 µM (active)
CCCCC(CC)COC(=O)CCCCCCCC(=O)OCC(CC)CCCC (configuration not stated),inactive,–
C#CC(O)C(CC)CCCC (configuration not stated),inactive,–
NCCOCCOCCN,inactive,–
COC(=O)[C@H]1[C@H]2C[C@@H]3c4[nH]c5cc(OC)ccc5c4CCN3C[C@H]2C[C@@H](OC(=O)c2cc(OC)c(OC)c(OC)c2)[C@@H]1OC,inactive,–
COC(=O)CCC(=O)OC,inactive,–
CC(=O)O,inactive,–
CC(=O)CC(c1ccccc1)c1c(O)c2ccccc2oc1=O (configuration not stated),inactive,–
CC(=O)O[C@]1(C(C)=O)CC[C@H]2[C@@H]3C=C(Cl)C4=CC(=O)[C@@H]5C[C@@H]5[C@]4(C)[C@H]3CC[C@@]21C,inactive,–
c1ccc2occc2c1,inactive,–
NC1CCCCC1,inactive,–
CCCCC(CC)COP(=O)(OCC(CC)CCCC)OCC(CC)CCCC (configuration not stated),inactive,–
O=C(N[C@@H](c1ccccc1)[C@@H]1CCCCN1)c1cccc(C(F)(F)F)c1Cl,inactive,–
Oc1ccccc1O,–,11.2 µM (active)
CC(=O)[C@@]1(O)CC[C@H]2[C@@H]3CCC4=CC(=O)CC[C@]4(C)[C@H]3CC[C@@]21C,inactive,–
CCCCOC(=O)CCCCC(=O)OCCCC,inactive,–
CCc1nc(N)nc(N)c1-c1ccc(Cl)cc1,inactive,–
CO[C@@H]1COCC[C@@H]1N[C@@H]1CC[C@@](C(=O)N2CCc3ncc(C(F)(F)F)cc3C2)(C(C)C)C1,inactive,–
O=C1OC(c2ccc(O)cc2)(c2ccc(O)cc2)c2ccccc21,inactive,–
CN(C)CCCN1c2ccccc2Sc2ccc(Cl)cc21,–,31.1 µM (active)
Nc1nc(=S)c2[nH]cnc2[nH]1,inactive,–
CC(C)OC(=O)C(C)(C)Oc1ccc(C(=O)c2ccc(Cl)cc2)cc1,inactive,–
CCCCC(CC)CO (configuration not stated),inactive,–
CCCCCCC(C=O)=Cc1ccccc1,inactive,–
CCOCCOCCO,inactive,–

# From PubChem BioAssay (EPA / NIEHS)
